Measurements from the supplement of paper PMC6555819.

What follows are sequences tested on VDR:RXRa (NR concentration 270 nM, RXRa partner concentration 90 nM) (assay: PBM binding z-score (relative to random genomic background probes); higher = stronger binding; sequences stand for … in GC…GCGATTGACAGCGTAGAATGAAGG).
Protocol: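 Protein-binding microarray (Agilent 4x180K custom design, double-stranded 60-nt probes: 5' GC cap, 34-nt variable region, 24-nt constant primer region; full probe sequence given). Purified or IVT nuclear receptor:RXRα heterodimers (3:1 NR:RXRα, mostly 270:90 nM) or homodimers were incubated for 1 h in PBS with 2% milk and no ligand, then detected with Alexa488 antibodies. Fluorescence from o1-orientation probes (~5 replicates averaged) was converted to z-scores against 500 random hg19 background probes. Variable regions are seed direct-repeat (DR0–DR5) sites, all their single-nucleotide variants and half-site ablations.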
Sequence TAGCCTAGTTCAGATCGGGCCAGTATACGCTATA has a PBM binding z-score of -0.0916. In the case of TCGAGTACGTTACCAATGGGGCATTCAGCTTTCT, the PBM binding z-score is reported as 0.458. Work on TCTTGTAGATCAACAGGAGGTTAAGTAAGATCGA yielded a PBM binding z-score of 0.844. In the case of AGTCAAAGTTCACTGGGTAACGTAAGATTCAGCT, the PBM binding z-score is reported as 4.34. CGGAGTAGGTTATGGGGCATTCAGGCAACGGTGA gave a PBM binding z-score of 0.00597. For CCTACTGGGCCATCAGGTCGTTGATATCAACGTT, the PBM binding z-score was 0.18. For ATCTCGAGGTAACCAAGTTCAGTGAATGCCGAAC, the PBM binding z-score was 5.47. GCTAGCAGGCCATTTAGGTCACTCAATGACGGGC was tested, and the PBM binding z-score was 0.996. For CCTTACGGGTCACTGACAGGTTATAACATTTGGA, the PBM binding z-score was 3.84. For TCATATAGGTAAACAAGTGAAAGTCCGTAAGTTA, the PBM binding z-score was 1.09. In the case of TCTTGTAGATCAGCAGGTTAAGATAGCTGGCCAA, the PBM binding z-score is reported as 0.44. GTACCAAGGTGAATAGGTCGTTGTTGAGTAGGCG gave a PBM binding z-score of 0.825. For ACTAGCGGGCCAAGGGTCACTCAAGATTAGTCCG, the PBM binding z-score was 2.66. AGTCAAAGTTCATCTAGGTTACGTAAGATATGCT showed a PBM binding z-score of 5.8. For CCGACTGGGGCAAGGCTACCATAACGCACAGCCA, the PBM binding z-score was -0.501. For AGAATGAGGTTATACGTAGATCAGAGAAGAAAGT, the PBM binding z-score was 1.29. Sequence GGAACGAGGGTATTCGAGTTGATAGCATGGCGAT has a PBM binding z-score of 1.18. Work on ATATGTAGGTTACATCCGGGTCATTGAGGCTATG yielded a PBM binding z-score of 5.02. Sequence CCTACTGCGCCATTCAGAGGTCATTGATCATATG has a PBM binding z-score of 3.85. ATCTCTAGGTAAAAGTTCATTGAATCCCGAGGAT gave a PBM binding z-score of 2.82. CCTACTGGGCCACGAAAGGTCATTAATTCAGTGA gave a PBM binding z-score of 3.74. TAGCCCAGGTCAGATCGGGCCAGTATACGCTATA showed a PBM binding z-score of 0.983. For GCTAGCAGGCCATTTGGGTCACTTAATGACGGGC, the PBM binding z-score was 0.902. TGACCAAGGTGAAGGTCGTTGATCCCTCTGTAGA showed a PBM binding z-score of 1.43. For TCTAGTTGGTCAAAGGTCACAAACTCGAAATGCG, the PBM binding z-score was 5.17. Work on ATCTCTAGGTAAAGATATTTCAGTGAATGCAAAT yielded a PBM binding z-score of 0.441. CCTGCTAGGTCAATTGTCAGCTAAAGCAGCTCGC showed a PBM binding z-score of 0.479. In the case of GCTAGCAGGCCATTCGGGTCACTCAATGACGGGC, the PBM binding z-score is reported as 3.27. For TATACAGGGTCAAAGGCGAGAGTACGAATGTCGA, the PBM binding z-score was 4.59. CGAACTAGGACAGAACAGGACAGTGAAGGATGAT gave a PBM binding z-score of -0.358. Sequence TCTCGGAGGACTCGAAGGTCAGAGCTTTCCAGAG has a PBM binding z-score of 0.759. For AGAATGAGATTATTAAGATCAGGGAATTGCGGTC, the PBM binding z-score was -0.494. In the case of GCTGCTAGGTCAACTGATGGTAAGCTAAAGCTCG, the PBM binding z-score is reported as 1.23. TCATATAGGTAAAGGTCAAAGTCGAACGATATGA showed a PBM binding z-score of 4.77. CCGACTGGGGCATAAGGTTATCATAAGCCAGCCC was tested, and the PBM binding z-score was 0.25. ATCGAAAGGTCGTGAGGTGAGTATCCAGAAAGGC showed a PBM binding z-score of 3.39. ACAGACAGGTGTTGAAGGTAACTCAGGCTATCAT showed a PBM binding z-score of -0.203. In the case of AATACAGGGTCATCGTAGGCCTGAGTACGCACAG, the PBM binding z-score is reported as 4.97. TCGAGGAGGTTAGGGGCATTCAGAATGGCGTCGA gave a PBM binding z-score of 1.03. For ATCTTTAGGTAAGACTCAGTTCAGTGAAGAACGC, the PBM binding z-score was 0.748.
